In PubChem BioAssay AID1494157 (National Center for Advancing Translational Sciences (NCATS), 2020):
Records with an inconclusive call do not appear. Calls of active or inactive are those of the source. Calls come from the whole dose curve.

Experiment: Confirmatory qHTS for inhibitors of MERS-S pseudo-typed particle cell entry
Conditions: MERS-S pseudotyped particle entry, luciferase reporter; series mostly up to 57.1 µM

CCN(CC)Cc1cc(Nc2ccnc3cc(Cl)ccc23)ccc1O
Potency: 9.61 µM (active)

COc1cccc2c1C(=O)c1c(O)c3c(c(O)c1C2=O)C[C@@](O)(C(C)=O)C[C@@H]3O[C@H]1C[C@H](N)[C@H](O)[C@H](C)O1
Potency: 3.83 µM (active)

c1ccc2c(c1)Sc1ccccc1N2CC1CN2CCC1CC2 (stereo unspecified)
Potency: 12.1 µM (active)

CN(C)[C@@H](CCOc1cccc2ccccc12)c1ccccc1
Potency: 12.1 µM (active)

OCCN1CCN(CC/C=C2/c3ccccc3Sc3ccc(C(F)(F)F)cc32)CC1
Potency: 12.1 µM (active)

O=c1[nH]c(=O)n([C@H]2C[C@H](O)[C@@H](CO)O2)cc1C(F)(F)F
Potency: 6.81 µM (active)

CN(C)CCC=C1c2ccccc2C(C)(C)c2ccccc21
Potency: 15.2 µM (active)

CCc1c2c(nc3ccc(OC(=O)N4CCC(N5CCCCC5)CC4)cc13)-c1cc3c(c(=O)n1C2)COC(=O)[C@]3(O)CC
Potency: 15.2 µM (active)

CCn1cc(C(=O)O)c(=O)c2cc(F)c(N3CCNC(C)C3)c(F)c21 (stereo unspecified)
Potency: inactive

CN1CCC(=C2c3ccccc3C=Cc3ccccc32)CC1
Potency: 19.2 µM (active)

CC(C)(C)C(=O)OCOP(=O)(COCCn1cnc2c(N)ncnc21)OCOC(=O)C(C)(C)C
Potency: 0.0304 µM (active)

Nc1nc(Cl)nc2c1ncn2C1CC(O)C(CO)O1 (stereo unspecified)
Potency: 12.1 µM (active)

COc1cccc2c1C(=O)c1c(O)c3c(c(O)c1C2=O)C[C@@](O)(C(=O)CO)CC3OC1CC(N2CCOC(OC)C2)C(O)C(C)O1 (stereo partly specified)
Potency: 0.215 µM (active)

COC(=O)C[C@](O)(CCCC(C)(C)O)C(=O)O[C@@H]1C(OC)=C[C@]23CCCN2CCc2cc4c(cc2[C@H]13)OCO4
Potency: 0.607 µM (active)

N=C(N)c1ccc(OCCCCCOc2ccc(C(=N)N)cc2)cc1
Potency: 12.1 µM (active)

COc1ccc(Cc2nccc3cc(OC)c(OC)cc23)cc1OC
Potency: 4.82 µM (active)
